Measured values as given in PubChem BioAssay AID1159580 (chemical genetic matrix, 2015).
The campaign covered roughly 5,500 compounds. About 2,000 (36%) were called active. Not shown: some 18% with an inconclusive outcome. Cut-off read from the data, not from the text of the source: active = normalized growth mostly below about 0.91 (no sharp cut-off); inconclusive = no clear call, values can overlap the other calls; inactive = mostly above about 0.92. The list shows a part of the results.

Test: chemical genetic growth profiling, strain panel (AID 1159580);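 note: tested at 20 µM; growth read once vehicle control cultures reached saturation at 30 °C; 1 = growth at the plate median or of vehicle wells; lower values mean less growth of the strain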
Conditions: S. cerevisiae deletion strains, growth OD

Measured: normalized growth

CN(C)CC[C@@H](c1ccc(Br)cc1)c1ccccn1
inactive: locus YAL040C, strain CLN3, hits give low values 1.05 | locus YCL061C, strain MRC1 (second series), hits give low values 0.993 | locus YDR363W, strain ESC2, hits give low values 0.97 | locus YER002W, strain NOP16, hits give low values 0.99 | locus YGR078C, strain PAC10, hits give low values 0.991 | locus YMR307W, strain GAS1, hits give low values 1.01 | locus YNL128W, strain TEP1, hits give low values 0.984 | locus YNL175C, strain NOP13, hits give low values 0.988 | locus YNL197C, strain WHI3, hits give low values 0.928 | locus YNL224C, strain SQS1, hits give low values 0.985 | locus YNL322C, strain KRE1, hits give low values 0.983 | locus YOR083W, strain WHI5 (second series), hits give low values 0.912 | locus YPL055C, strain LGE1, hits give low values 1

CCN(CC)CCOCCOC(=O)C(CC)(CC)c1ccccc1
inactive: locus YHR030C, strain SLT2, hits give low values 0.99 | locus YHR079C, strain IRE1, hits give low values 1.01 | locus YJL095W, strain BCK1, hits give low values 0.988 | locus YJR066W, strain TOR1, hits give low values 0.902 | locus YLR113W, strain HOG1, hits give low values 1.03 | locus YNL183C, strain NPR1, hits give low values 0.908 | locus YOR231W, strain MKK1, hits give low values 0.993 | locus YPL256C, strain CLN2, hits give low values 0.972
